Out of some 410,000 compounds screened, about 3,100 (0.76%) were called active. A call without a number means that no potency is given here. Calls come from the whole dose curve; as a rule, active = well fitted cell-killing curve with a large enough effect; inactive = no such curve, though single readings can be large or run the other way. This excerpt belongs to a sample that is enriched for actives.
Potency is the fitted concentration of half-maximal effect.

The assay is described as follows: qHTS for Inhibitors of TGF-b: Cytotox Counterscreen. Particulars: HepG2 CAGA-GFP viability, ATP luminescence, 18 h; series mostly up to 46.1 µM. The essentials:
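CellTiter-Glo luminescence gave cytotoxicity after 18 hours at 37 degrees C. The cells were HepG2 CAGA-GFP in 1% FBS DMEM, stimulated with 500 pg/mL TGF-beta after compound addition. %Activity was normalised to no-cell wells (complete cell-killing) and DMSO (no toxicity), and curves were fitted and classified.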
(In qHTS, concentration-response curves come from the screen itself.)
On to `CCOc1ccc(C(=O)N2CCN(CCc3ccccn3)CC2)cc1`, for which the Potency entry is “inactive”.

On to `CCCn1c(SCC(=O)c2ccc3c(c2)OCCO3)nnc1C(C)C`, for which the Potency was 10 µM (active).

In the case of `O=[N+]([O-])c1c(NCCO)cc(Sc2nc3ccccc3s2)c2nonc12`, the Potency was 15.8 µM (active).

As to `CN(C)c1ccc(C=Nc2ccc(/C=C/c3ccnc4ccccc34)cc2)cc1`, the Potency result is “inactive”.

Regarding `CS(=O)c1ccc(/C=C2\C=Cc3ccccc32)cc1` (stereo not drawn), the Potency entry was “inactive”.

With `CCOC(=O)c1c(S(=O)(=O)N2CCC(C(=O)NCc3ccccc3OC)CC2)c(C)n(C)c1C`, the Potency result was “inactive”.

Regarding `Cc1oc(-c2ccccc2F)nc1CN1CCC(C(=O)NCCc2ccc(Cl)cc2)CC1`, the Potency result was “inactive”.

Turning to `O=C(c1c(Cl)cccc1Cl)N1CCN(c2cccc3[nH]ccc23)CC1`, the Potency was 0.447 µM (active).

As to `CCC1CCCCN1Cc1c(O)ccc2c(=O)c(Oc3ccccc3Cl)c(C(F)(F)F)oc12` (stereo not drawn), the Potency result was “inactive”.

As for `CCN(CC)c1nc(C#N)nc(OC)n1`, the Potency entry was “inactive”.

Regarding `CCOc1n[nH]c(-c2ccccc2)n1`, the Potency result is “inactive”.

Turning to `O=C1C[C@@H](c2ccc3ccccc3c2)N1S(=O)(=O)c1ccccc1[N+](=O)[O-]`, the Potency result is “inactive”.

For `O=C(Nc1ccc(Br)cn1)c1ccc([N+](=O)[O-])o1`, the Potency was 17.8 µM (active).

On to `Cc1cccc2sc(N(CCCN(C)C)C(=O)CCS(=O)(=O)c3ccccc3)nc12`, for which the Potency was 7.08 µM (active).

`CCn1c(=O)c(=O)[nH]c2c(=O)oc3ccc(S(=O)(=O)Nc4ccc(OC)cc4)cc3c21`: the Potency result was “inactive”.

As for `CCCCNC(=O)C1CCCN(c2nnc(C)c3c(C)n(-c4ccc(Cl)cc4)nc23)C1` (stereo not drawn), the Potency entry is “inactive”.

For the compound `COc1ccc(/C=C/c2ccnc3ccccc23)cc1OC`, the Potency result was “inactive”.

For `COc1cc(CN(C(=O)c2ccccc2Br)c2ccccn2)cc(OC)c1OC`, the Potency result was “inactive”.

Take `CCCOc1ccc(C2c3c(-c4ccccc4O)n[nH]c3C(=O)N2Cc2cccnc2)cc1` (stereo not drawn): the Potency entry was “inactive”.

Consider `N=c1n(Cc2ccc(Cl)cc2)c2ccccc2n1CC(O)c1ccco1` (stereo not drawn), for which the Potency was 12.6 µM (active).

For the compound `Cn1c(=O)c(=O)n(C)c2cc(NC(=O)c3ccccc3Br)ccc21`, the Potency result is “inactive”.

Regarding `Cc1ccc(-c2cnc(C3CC3)o2)cc1S(=O)(=O)Nc1cccc(C)c1C`, the Potency entry is “inactive”.

Turning to `CCc1ccccc1N(C)C(=O)C1CCCN(c2ncnc3onc(-c4ccc(F)cc4)c23)C1` (stereo not drawn), the Potency result is “inactive”.

On to `CC(C)c1ccc(OCC(=O)N(Cc2ccc(N(C)C)cc2)C2CCS(=O)(=O)C2)cc1` (stereo not drawn), for which the Potency result was “inactive”.

Take `COc1ccc(C(CCN(Cc2ccc(OC)c(OC)c2)C(=O)CCl)c2ccccc2)cc1` (stereo not drawn): the Potency is 11.2 µM (active).

On to `CCNC(=O)c1cnn(-c2ccccc2)c1-c1ccccc1`, for which the Potency result is “inactive”.

As for `O=C(O)c1c(Br)c(Br)c(Br)c(Br)c1C1c2ccc(O)cc2Oc2cc(O)ccc21`, the Potency entry was “inactive”.

For `COc1ccc(Cl)cc1NC(=O)CN(C)Cc1ccc(OC)c(OC)c1`, the Potency entry is “inactive”.

With `Cc1cccc(N(Cc2ccccc2)C(=O)c2ccccc2F)c1`, the Potency entry was “inactive”.

As to `O=C(NCc1ccc(Cl)cc1)c1ccc2c(c1)nnn2C1CCCC1`, the Potency entry was “inactive”.

On to `O=C(Cc1ccc(Br)cc1)NCCN1CCOCC1`, for which the Potency result was “inactive”.

As to `O=C(Nc1nc2ccc(F)cc2s1)c1nc(SCc2ccccc2F)ncc1Cl`, the Potency entry was “inactive”.

Consider `O=C(Nc1ccc(F)cc1F)c1ccc2c(=O)n3c(nc2c1)CCCCC3`, for which the Potency result was “inactive”.

`CN(C)C1=NC[C@H](Cc2ccccc2)N1CCc1ccc(F)cc1`: the Potency entry was “inactive”.

As for `COc1ccc(-c2nc(=N)sn2-c2ccccc2)cc1`, the Potency result is “inactive”.

Take `CSc1ccc(CCNC(=O)c2cc(C)nc3c2c(C)nn3-c2cccc(F)c2)cc1`: the Potency entry is “inactive”.

Take `c1ccc2cc3c(NCCN4CCOCC4)ccnc3cc2c1`: the Potency is 3.55 µM (active).

For the compound `CCCCC(O)(CCCC)C(=O)NN(C(=O)CCl)c1ccccc1`, the Potency result is “inactive”.

`CCn1cc(CN2CCC(C(=O)Nc3cccc(-c4cccc(Cl)c4)c3)CC2)c(C)n1`: the Potency was 12.6 µM (active).

Regarding `COCCCNC(=O)c1c(NC(=O)c2cc(=O)c3cc(C)c(C)cc3o2)sc2c1CCCC2`, the Potency result was “inactive”.

Consider `COc1ccc(CCNC(=O)c2ccc(-n3c(C)cc4c3CCCC4)cc2)cc1OC`, for which the Potency entry was “inactive”.

On to `CC(C)c1ccc(NC(=O)Cn2nnc(C(=O)NCCc3ccccc3)c2N)cc1`, for which the Potency entry was “inactive”.

Take `COc1ccc(Cn2ccc3nc(C)c(C(=O)Nc4ccc(C)c(F)c4)cc3c2=O)cc1`: the Potency entry is “inactive”.

On to `CCOC(=O)c1c(-c2ccc(C)cc2C)csc1NC(=O)CSc1nnnn1C`, for which the Potency entry was “inactive”.

For `O=C(c1cnn2c1NC(=C1CC1)C=C2C(F)F)N1CCc2ccccc2C1`, the Potency result is “inactive”.

For the compound `CCOc1ccccc1N(CC)C(=O)c1cc2ccc3cccnc3c2[nH]1`, the Potency is 12.6 µM (active).

For the compound `COc1ccc(-c2nc3cc(C)ccn3c2NC2CCCCC2)cc1SC1CCCCC1`, the Potency entry was “inactive”.

For the compound `COc1ccc(C(=O)NCC(c2ccco2)N2CCc3ccccc32)cc1OC` (stereo not drawn), the Potency entry was “inactive”.

`CC(C)(C)OC(=O)N(Cc1ccco1)S(=O)(=O)c1ccccc1Br`: the Potency entry was “inactive”.

In the case of `O=C1/C(=C\c2ccc([N+](=O)[O-])cc2)CS(=O)(=O)C/C1=C/c1ccc([N+](=O)[O-])cc1`, the Potency was 14.1 µM (active).

Turning to `COc1ccc(-c2nc3cnccn3c2NC(C)(C)CC(C)(C)C)cc1O`, the Potency entry is “inactive”.

`Cc1ccc2c(c1)N(C(=O)Nc1ccc(Br)cc1F)CCO2`: the Potency entry was “inactive”.

As to `O=C(Nc1ccc2c(c1)OCO2)c1cc(-c2cccc(Cl)c2)on1`, the Potency entry is “inactive”.

Regarding `COc1cc(/C=N/O)cc(Br)c1OS(=O)(=O)c1ccc(C)cc1`, the Potency was 12.6 µM (active).

On to `COc1ccc(CN2CCC(=O)c3ccccc3S2(=O)=O)cc1`, for which the Potency result was “inactive”.

Consider `Cc1cccc(NS(=O)(=O)c2ccc(-c3cnc(C4CC4)o3)cc2)c1`, for which the Potency entry is “inactive”.

For the compound `CN(C)c1ccc(/C=C/c2sc3ccccc3[n+]2C)cc1`, the Potency entry was “inactive”.

Regarding `CCN(CC)CCOc1ccc2c(c1)C(=NNC(=O)c1ccccn1)c1cc(OCCN(CC)CC)ccc1-2`, the Potency was 15.8 µM (active).

Consider `CCc1ccc(OCC(O)CN2CCN(CCO)CC2)cc1` (stereo not drawn), for which the Potency entry is “inactive”.

Turning to `Cc1ccccc1-c1nc2cc(NC(=O)c3cccc(OCCC(C)C)c3)ccc2o1`, the Potency entry is “inactive”.

On to `Cc1ccc(Cl)cc1N1CCN(C(=O)C2CCC(CNS(=O)(=O)c3cccs3)CC2)CC1` (stereo not drawn), for which the Potency result is “inactive”.

For the compound `Cc1ccc(S(=O)(=O)Oc2ccc(/C=N/NC(=O)c3c(Cl)cnn3C)cc2)cc1`, the Potency entry was “inactive”.

Turning to `CCOC(=O)C1CCCN(C(=O)c2ccc3c(c2)sc2nc(-c4ccc(CC)cc4)cn23)C1` (stereo not drawn), the Potency entry is “inactive”.

Regarding `CN(C(=N)N)c1ccc(/C=C2\C=Cc3ccccc32)cc1`, the Potency entry was “inactive”.

Regarding `CCOC(=O)c1c(NC(=O)/C(C#N)=C/c2ccccc2)sc2c1CCC2`, the Potency result is “inactive”.

As to `COc1ccc(Nc2ncc(C(=O)Nc3cc(C)ccc3OC)c3ccccc23)cc1`, the Potency entry is “inactive”.

Regarding `COc1ccc(C)cc1Nc1nc2ccccc2c2nnc(C)n12`, the Potency entry was “inactive”.

As to `CCc1ccc(NC(=O)C2CCCN2S(=O)(=O)c2ccc3nc(-c4ccccc4)[nH]c3c2)cc1` (stereo not drawn), the Potency entry is “inactive”.

Regarding `Nc1ncnc2nnsc12`, the Potency result is “inactive”.

Consider `CC(C)(C)c1ccc(S(=O)(=O)Nc2ccc(O)c(Sc3nc4ccccc4s3)c2)cc1`, for which the Potency result was “inactive”.

As for `CCc1nc2ccc(C(=O)Nc3cccc(OC)c3)cn2c1N(CCC(C)C)CCN(C)C`, the Potency was 11.2 µM (active).

On to `Cc1ccc(S(=O)(=O)NCC2CCC(C(=O)N3CCOCC3)CC2)cc1` (stereo not drawn), for which the Potency entry was “inactive”.

For the compound `Cc1ccc(CNC(=O)CCc2c(C)nc3c(c(C)nn3-c3ccccc3)c2C)cc1`, the Potency entry is “inactive”.

On to `O=C(Nc1ccc2c(c1)OCCO2)C(c1ccc(F)cc1)N1CCCCC1` (stereo not drawn), for which the Potency entry was “inactive”.

Take `O=C(COc1cccc(F)c1)Oc1ccc(C(=O)c2ccccc2)cc1`: the Potency result was “inactive”.

As for `Cc1ccc(C(=O)N2CCc3cc(CNC(=O)c4ccc(Br)cc4)ccc32)cc1`, the Potency result was “inactive”.

As for `CCOCCCNC(=O)c1c(NC(=O)c2nc(SC)ncc2Cl)sc2c1CCCC2`, the Potency result was “inactive”.

In the case of `COc1ccc(-c2cn3nc(N4CCC(C(=O)Nc5cccc(C)c5C)CC4)sc3n2)cc1`, the Potency entry was “inactive”.

With `COc1cccc(CNCCSc2nnnn2C)c1OCc1ccccc1Cl`, the Potency entry was “inactive”.

Consider `CCn1c(SCC(=O)Nc2nc(C)cs2)nnc1C(C)NC(=O)c1ccccc1` (stereo not drawn), for which the Potency result is “inactive”.

As for `Cc1ccc(F)cc1S(=O)(=O)N1CCC(c2nc3ccccc3s2)CC1`, the Potency entry is “inactive”.

Turning to `CCOc1ccc(OCC)c(NC(=O)CN(c2ccc(C)cc2)S(=O)(=O)c2c(C)n[nH]c2C)c1`, the Potency is 12.6 µM (active).

In the case of `N#Cc1ccc[n+](CC(=O)c2ccc(F)cc2)c1`, the Potency entry was “inactive”.

For `CCc1ccc(NC(=O)c2cc3c(=O)n(Cc4cccnc4)ccc3nc2C)cc1`, the Potency result was “inactive”.

Regarding `COc1ccc(C(=O)NCC(=O)N/N=C/c2ccc([N+](=O)[O-])s2)cc1OC`, the Potency was 11.2 µM (active).

`CCOC(=O)[C@H]1[C@H]2COc3cc(OC)ccc3[C@@H]2N2C(=O)N(c3ccc(Br)cc3)C(=O)[C@@]12C`: the Potency entry was “inactive”.

In the case of `Cc1c(Cl)cccc1NC(=O)Cn1cc(C(=O)c2cccs2)c2ccccc21`, the Potency entry was “inactive”.

On to `CCCSC(=S)NC1CCS(=O)(=O)C1` (stereo not drawn), for which the Potency was 11.2 µM (active).

On to `Cc1cc(C)c(NC(=O)Cn2c(SCC(=O)NCc3ccccc3)nc3ccccc32)c(C)c1`, for which the Potency entry was “inactive”.

Consider `CNS(=O)(=O)c1ccc(NC(=O)Nc2ccc3c(c2)OCO3)cc1`, for which the Potency entry was “inactive”.

On to `CCOC(=O)c1c(NC(=O)C(C)Sc2c[nH]c3ccccc23)sc2c1CCC2` (stereo not drawn), for which the Potency is 25.1 µM (active).

In the case of `Cc1ccc(-c2nn(CCC(=O)Nc3ccc(Cl)c(Cl)c3)c(=O)c3ccccc23)cc1`, the Potency result is “inactive”.

Take `Cc1nc2c(OCc3ccc(Cl)cc3Cl)cccn2c1N(C)CC1CC1`: the Potency was 11.2 µM (active).

As to `CCOc1ccc(C(O)Cn2c(=N)n(CCN3CCCCC3)c3ccccc32)cc1` (stereo not drawn), the Potency result was “inactive”.

As for `O=C(NCCc1ccccc1)c1cnc2sc(N3CCCC3)nn2c1=O`, the Potency result is “inactive”.

Consider `CCCc1cc(-c2nc(-c3ccc(C)cc3)cs2)ccn1`, for which the Potency is 10 µM (active).

`COc1ccc(NC(=O)Nc2cccc(-c3noc(C)n3)c2)cc1`: the Potency entry was “inactive”.

In the case of `CC(C)(C)OC(=O)N1CCC(c2c(C(=O)NCc3ccccn3)cnn2-c2ccc(F)cc2)CC1`, the Potency entry is “inactive”.

The values are drawn from PubChem BioAssay AID588856 (National Center for Advancing Translational Sciences (NCATS), 2011).
